What follows are compounds tested on Pseudogymnoascus destructans 20631-21 (assay: growth activity index (DuctApe, 0 = no growth, 9 = maximal growth) (index 0-9); higher = more fungal growth (less inhibition), active = 0 or less; extreme values may be limits of the assay). Conditions: concentration level (1-4, increasing; Biolog proprietary): 1; temperature: 13 °C; YPD.
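Note: biolog Phenotype Microarray plates PM21–25, OD595 followed daily over 11 days, growth curves converted to index, mean of two independent experiments.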

Compound | growth activity index
[O-][I+3]([O-])([O-])O [Sodium metaperiodate] (Biolog plate: PM23) | 2 (inactive)
[N-]=[N+]=[N-] [Sodium Azide] (Biolog plate: PM23) | 2.67 (inactive)
N.N.[Cl][Pt][Cl] [Cisplatin] (Biolog plate: PM24) | 5 (inactive)
CNC1CC(N)C(O)C(OC2OC(CO)C(O)C3OC4(OC(C(N)CO)C(O)C(O)C4O)OC23)C1O (stereo not drawn) [Hygromycin B] (Biolog plate: PM25) | 2.67 (inactive)
N#CO [Sodium Cyanate] (Biolog plate: PM23) | 5 (inactive)
[Cl][Ni][Cl] [Nickel chloride] (Biolog plate: PM21) | 5 (inactive)
[Cl][Cd][Cl] [Cadmium Chloride] (Biolog plate: PM23) | 4.33 (inactive)
CN(CC[C@H](N)CC(=O)N[C@H]1C=C[C@H](n2ccc(N)nc2=O)O[C@@H]1C(=O)O)C(=N)N [Blasticidin S] (Biolog plate: PM24) | 4.67 (inactive)
O=[As]([O-])([O-])[O-].[Na+].[Na+].[Na+] [Sodium Arsenate] (Biolog plate: PM22) | 4.67 (inactive)
O=[Se](=O)([O-])[O-].[Na+].[Na+] [Sodium Selenate] (Biolog plate: PM23) | 5 (inactive)
CCCC1COC(Cn2cncn2)(c2ccc(Cl)cc2Cl)O1 (stereo not drawn) [Propiconazole] (Biolog plate: PM24) | 4.67 (inactive)
O=[As][O-].[Na+] [Sodium Arsenite] (Biolog plate: PM23) | 4 (inactive)
C[n+]1ccc(-c2cc[n+](C)cc2)cc1 [Methyl viologen] (Biolog plate: PM24) | 1 (inactive)
CCCCCCCCCCCCCCCC[n+]1ccccc1 [Cetylpyridinium chloride] (Biolog plate: PM21) | 5.25 (inactive)

Same assay, conditions: concentration level (1-4, increasing; Biolog proprietary): 2; temperature: 13 °C; YPD

Compound | growth activity index
[N-]=[N+]=CC(=O)OC[C@H](N)C(=O)O [Azaserine] (Biolog plate: PM22) | 4.33 (inactive)
[Cl][Cr]([Cl])[Cl] [Chromium (III) chloride] (Biolog plate: PM23) | 4 (inactive)
Nc1ncn[nH]1 [3-Amino-1,2,4-triazole] (Biolog plate: PM22) | 0 (active)
CCCCC(C#N)(Cn1cncn1)c1ccc(Cl)cc1 (stereo not drawn) [Myclobutanil] (Biolog plate: PM22) | 0.667 (inactive)
CC1C=CC=CCCC=CC=CC=CC=CC(OC2OC(C)C(O)C(N)C2O)CC2OC(O)(CC(O)C(O)CCC(O)CC(O)CC(O)CC(=O)OC(C)C(C)C1O)CC(O)C2C(=O)O (stereo not drawn) [Nystatin] (Biolog plate: PM21) | 0 (active)
[K+].[K+].[O]=[Cr](=[O])([O-])[O-] [Potassium Chromate] (Biolog plate: PM24) | 4 (inactive)
[Na+].[Na+].[O]=[Cr](=[O])([O-])[O][Cr](=[O])(=[O])[O-] [Sodium Dichromate] (Biolog plate: PM21) | 5 (inactive)
Nc1ccncc1 [4-Aminopyridine] (Biolog plate: PM25) | 4 (inactive)
O=[Se]([O-])[O-].[Na+].[Na+] [Sodium Selenite] (Biolog plate: PM21) | 5.25 (inactive)
C[C@@H]1C[C@@H]([C@H](O)CC2CC(=O)NC(=O)C2)C(=O)[C@@H](C)C1 [Cycloheximide] (Biolog plate: PM22) | 4 (inactive)
[O-][I+3]([O-])([O-])O [Sodium metaperiodate] (Biolog plate: PM23) | 2 (inactive)
[N-]=[N+]=[N-] [Sodium Azide] (Biolog plate: PM23) | 1 (inactive)
N.N.[Cl][Pt][Cl] [Cisplatin] (Biolog plate: PM24) | 4.67 (inactive)
CNC1CC(N)C(O)C(OC2OC(CO)C(O)C3OC4(OC(C(N)CO)C(O)C(O)C4O)OC23)C1O (stereo not drawn) [Hygromycin B] (Biolog plate: PM25) | 2 (inactive)
N#CO [Sodium Cyanate] (Biolog plate: PM23) | 4.67 (inactive)
[Cl][Ni][Cl] [Nickel chloride] (Biolog plate: PM21) | 4.25 (inactive)
[Cl][Cd][Cl] [Cadmium Chloride] (Biolog plate: PM23) | 2 (inactive)
CN(CC[C@H](N)CC(=O)N[C@H]1C=C[C@H](n2ccc(N)nc2=O)O[C@@H]1C(=O)O)C(=N)N [Blasticidin S] (Biolog plate: PM24) | 4.33 (inactive)
O=[As]([O-])([O-])[O-].[Na+].[Na+].[Na+] [Sodium Arsenate] (Biolog plate: PM22) | 4.33 (inactive)
O=[Se](=O)([O-])[O-].[Na+].[Na+] [Sodium Selenate] (Biolog plate: PM23) | 4 (inactive)
CCCC1COC(Cn2cncn2)(c2ccc(Cl)cc2Cl)O1 (stereo not drawn) [Propiconazole] (Biolog plate: PM24) | 2 (inactive)
O=[As][O-].[Na+] [Sodium Arsenite] (Biolog plate: PM23) | 4.67 (inactive)
C[n+]1ccc(-c2cc[n+](C)cc2)cc1 [Methyl viologen] (Biolog plate: PM24) | 0 (active)
CCCCCCCCCCCCCCCC[n+]1ccccc1 [Cetylpyridinium chloride] (Biolog plate: PM21) | 0 (active)
